Compound activity from PubChem.
MgrA DNA FP: alters Staphylococcus aureus MgrA binding to DNA | fluorescence polarization | inhibition, % (concentration not given with the values) | 84,000 tested, 0.13% active | AID 602314; in the data active = inhibition above about 30%, passing the limit was not always enough;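 note: higher means less MgrA bound to DNA so lower polarization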
Hits are given with their value. The entries come from a sample that favours hits as a whole.

Results for C=CCN1C(=O)/C(=C/c2ccco2)C(=O)NC1=S ?
MgrA DNA FP: inactive

What do the screens show for `N#CC1C(=O)c2ccccc2C1=O`?
MgrA DNA FP: inactive

How did CC1CCC2(NC1)O[C@H]1C[C@H]3[C@@H]4CC=C5C[C@@H](O)CC[C@]5(C)[C@H]4CC[C@]3(C)[C@H]1[C@@H]2C (stereo not given in full) do in these assays?
MgrA DNA FP: inactive

What do the screens show for `OC1COC(NCCc2ccccc2)C(O)C1O` (stereo not given)?
MgrA DNA FP: inactive

Results for O=[N+]([O-])c1ccc(N2CCCCC2)c2nonc12 ?
MgrA DNA FP: inactive

How did COC(=O)C1=CN2C(C=C1)C(C(=O)OC)(C(=O)OC)[C@@H](c1cccnc1)[C@@H]2C#N (stereo not given in full) do in these assays?
MgrA DNA FP: 52

Results for CC1(c2ccccc2)CNC(=O)C1 (stereo not given) ?
MgrA DNA FP: inactive

How did O=C(CBr)c1cc(Cl)ccc1Cl do in these assays?
MgrA DNA FP: inactive

Results for CCOC(=O)C1CCN(/C=C2/C(=O)NC(=O)N(Cc3ccco3)C2=O)CC1 ?
MgrA DNA FP: 29

Results for CCOC(=O)C1=C(N)c2ccccc2CC12CCCCC2 ?
MgrA DNA FP: inactive
